The whole screen tested about 63,000 compounds, of which about 1,100 (1.7%) were called active. The sample as a whole holds a higher share of actives than the screen did. Entries with a potency or affinity are not part of this list. Values without a mark were called inactive.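 Rule for the calls: active = compounds whose percent cytotoxicity in the single-dose primary screen, scaled between solvent and toxic-drug controls, exceeds 50; inactive = the rest.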

For 63 compounds, cytotoxicity results are on record in PubChem BioAssay AID431 (Sanford-Burnham Center for Chemical Genomics, 2006).

The test is described as follows: viability loss of HPDE-C7K cells – cell-based, fluorescence, HTS, primary screen (AID 431).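 Note: 0% = DMSO solvent wells and 100% = doxorubicin-treated wells.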 The note with it: HPDE-C7K KRASV12 cells, Alamar Blue viability, 48 h; at 10 µM; hits give high values. (Resazurin is reduced to fluorescent resorufin, in cell work by metabolically active cells.)
`CC(C)c1ccc(S(=O)(=O)N2CCN(CC(=O)Nc3ccc4c(c3)OCO4)CC2)cc1`: the cytotoxicity was 2.2%.
With `c1ccc(-n2ncc3c(NCc4ccco4)ncnc32)cc1`, the cytotoxicity is 7.1%.
Regarding `O=C(c1ccco1)N1c2ccccc2Sc2ccccc21`, the cytotoxicity was 4.1%.
The value for `O=C(NCc1ccncc1)c1c(F)c(F)c(F)c(F)c1F` was -8.2%; that for `O=C(NC1CCN(C(=O)N2c3ccccc3Sc3ccccc32)CC1)c1ccco1` was -3.7%; that for `COc1cccc(C(=O)N(CN2CCCC2=O)c2cccc(Cl)c2)c1` was -17.4%.
On to `CCOC(=O)c1[nH]c2ccc(C)cc2c1N=C(C)N(C)C`, for which the cytotoxicity is 70% (active).
Next, `CN1CCN(CCCNC(=O)c2cc3c(-c4ccc(Cl)cc4)nn(C)c3s2)CC1`: 3.3%; `Cc1nc2c(-c3ccccc3)c(C)nn2c(C)c1CCC(=O)N1CCOCC1`: -17%; `CCOC(=O)C1CCN(C(=O)CCn2c(=O)[nH]c3ccccc3c2=O)CC1`: -4.8%.
Next, `Cc1nnc2n1N=CC=C(C(C)(C)C)S2`: -17.2%.
Next, `CN1CCN(c2ccc(NC(=O)c3ccccc3Br)cc2)CC1`: 2.5%.
Take `CCOC(=O)c1[nH]c2ccc(F)cc2c1N=C(C)N(CC)CC`: the cytotoxicity was -17.4%.
Regarding `CCCC(c1nnnn1CC1CCCO1)N1CCN(c2cc(Cl)ccc2C)CC1` (stereo not drawn), the cytotoxicity is 61.1% (active).
Next, `Nc1c(Br)cc(Br)c(N2CCCC2=O)c1Br`: 0.5%; `COc1ccc2nc3oc(C(=O)N4CCN(c5cccc(Cl)c5)CC4)cc3cc2c1`: 25.9%.
The value for `CCOC(=O)c1[nH]c2ccc(OCC)cc2c1NC(=O)CN1CCN(c2ccccn2)CC1` was 0.9%; that for `O=C(CCCSc1nc2ccccc2s1)NCc1ccco1` was 5.8%.
Next, `CC(C)CC(=O)Nc1ccc(-c2cn3ccsc3n2)cc1`: 56.7% (active); `Cc1ccc(C2(C(F)(F)F)NC(=O)N3CCCN=C3S2)cc1` (stereo not drawn): -10.2%.
On to `Cc1cccc2sc(NC(=O)CN(C)S(=O)(=O)c3cccs3)nc12`, for which the cytotoxicity is 28.8%.
The value for `O=C(NCc1ccco1)C1CCN(c2nnc(-n3cccc3)s2)CC1` was -3.4%; that for `COc1cccc(NC(=O)NCc2cccn2C)c1` was -7%.
Next, `CCOc1cc2c(C)cc(=O)oc2cc1Cl`: 0.2%; `COc1ccc(Nc2nc(-c3sc(N)nc3C)cs2)cc1`: 58% (active); `CC(=O)Oc1ccc2cc(-c3nc4ccccc4n3C)c(=O)oc2c1`: -1.4%.
For `Cc1nc(N2CCc3ccccc3C2)[nH]c(=O)c1CCC(C)C`, the cytotoxicity is 8.4%.
The value for `Cc1nc(NCCCN2CCOCC2)c2oc3ccccc3c2n1` was 6.7%.
Next, `Cc1nc(C)c(C(=O)NCc2ccc(Cl)cc2)o1`: -5.4%.
Next, `COC(=O)c1c(C)oc(C)c(C(=O)OC)c1=O`: 0.6%; `CCCSc1ccc2nc(NC(=O)OC)[nH]c2c1`: 63.4% (active); `CN1C(=O)CSc2ccc(NC(=O)Nc3ccccn3)cc21`: -13.1%.
Turning to `CC1CCc2nn(CC(=O)NCCN3CCOCC3)cc2C1` (stereo not drawn), the cytotoxicity was -3.4%.
With `Cc1cc(C)c2nc(NC3=NCN(CCN4CCOCC4)CN3)nc(C)c2c1`, the cytotoxicity was -2%.
The value for `COc1ccc(C2C(C(=O)N3CCCC3)CC(=O)N2c2ccc(OC)cc2)cc1` (stereo not drawn) was 1.8%; that for `CCN(CC)CCN1C(=O)C(O)=C(C(=O)c2sc(C)nc2C)C1c1cccnc1` (stereo not drawn) was -8.8%; that for `C=CCn1cnc2c(c1=O)c1nc3ccccc3nc1n2/N=C/c1ccccn1` was -21.9%.
Next, `CCOc1ccc(OCC)c(NC(=O)CN(c2ccc(C)cc2)S(=O)(=O)c2c(C)noc2C)c1`: -6.3%; `O=C(CSc1nnc(-c2ccco2)c(-c2ccco2)n1)Nc1ccccc1`: 1.2%.
The value for `COC(=O)c1sccc1NC(=O)c1ccc(Cl)s1` was 1.5%; that for `CCOc1cc(-c2nc(-c3ccc(C)nc3OC)no2)cc(OCC)c1OCC` was -15%; that for `Oc1cccc(Nc2ncnc3ccccc23)c1` was 4.2%.
In the case of `CCc1nnc(NC(=O)CSc2nc3c(cc2C#N)CCCC3)s1`, the cytotoxicity was 8.4%.
The value for `COc1ccc(CCN(Cc2cc3cc4c(cc3[nH]c2=O)OCO4)C(C)=O)cc1OC` was -1.5%; that for `Cc1cccc(CN2CCN(C(c3ccccc3)c3ccc(Cl)cc3)CC2)c1` (stereo not drawn) was 85.4% (active); that for `Cc1ccc(C)c(Oc2nnnn2-c2ccccc2)c1` was -2.3%.
The value for `N#CC1=C(N)Oc2cc(O)ccc2C1c1ccccc1` (stereo not drawn) was 1.7%.
As for `O=C(CN(Cc1ccco1)S(=O)(=O)c1cccs1)Nc1ccccc1C(F)(F)F`, the cytotoxicity was -23.6%.
Regarding `CCN(CC)C(=O)Oc1ccc2c(=O)c(-c3ccccc3)coc2c1`, the cytotoxicity was -28%.
Regarding `Cc1nc2ccccc2n1-c1ccccc1`, the cytotoxicity is -12.4%.
Next, `CCOC(=O)c1cc2c(ccn2C)n1CC(=O)N1CCN(c2ccc(F)cc2)CC1`: -18.9%.
Next, `CCOC(=O)c1c(N)sc(=S)c2c1CCC2`: 10.6%.
The value for `COc1nc(Nc2nc3ccccc3c(=O)[nH]2)nc2ccc(C)cc12` was 91.7% (active).
With `O=C(Nc1ccc(-c2noc(-c3cccs3)n2)cc1)c1cccnc1`, the cytotoxicity was 52.5% (active).
Next, `COc1ccc(S(=O)(=O)C(C#N)c2nc3ccccc3nc2N2CCCCC2)cc1` (stereo not drawn): 3.2%; `COCCNC(=O)c1c(N)n(CCCn2ccnc2)c2nc3ccccc3nc12`: 6.1%; `Cc1ccc2[nH]c3c(c2c1)CN(C(=O)CN1CCN(c2ccccc2F)CC1)CC3`: 22.5%.
The value for `C=CCn1c(N)c(C(=O)OCCC)c2nc3ccccc3nc21` was 7.1%; that for `CC1CC(C)CN(C(=O)CCCn2c(=S)[nH]c3ccccc3c2=O)C1` (stereo not drawn) was -3.1%.
As to `Cc1c(C(=O)OCCOC(C)C)[nH]c2c1C(=O)CC(c1ccco1)C2` (stereo not drawn), the cytotoxicity is 68.1% (active).
The value for `COc1ccccc1OCC(O)Cn1c(Br)nc2c1c(=O)[nH]c(=O)n2C` (stereo not drawn) was -3.5%; that for `Cc1ccc(NC(=O)CSCc2c(C)noc2C)cc1C` was -2.9%.
The value for `Cc1nnc(NC(=O)c2cc3n(n2)C(C(F)(F)F)CC(C2CC2)N3)s1` (stereo not drawn) was -34.9%.
